HT1080NT lethal – qHTS for induction of synthetic lethality in tumor cells producing 2HG: qHTS for the HT-1080-NT fibrosarcoma cell line. Potency, µM (series often up to 46.1 µM), for inactives: at the top dose activity, negative = less viability, actives largely listed as cytotoxic. actives 1.6% (n = 360,000). AID 686970, 2013. HT-1080-NT fibrosarcoma viability, CellTiter-Glo ATP luminescence, 48 h;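 also: NT is the 2HG producing partner of a matched IDH1 knockdown line; potency is read from the fitted curve at half-maximal effect; 0% = DMSO-treated cells and -100% = media-only wells without cells; nearly all actives have a fitted effect of over 55% in size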
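Viability by CellTiter-Glo luminescence after 48 h compound exposure at 37C of HT-1080-NT cells (750/well, RPMI, 5% FBS). % activity scaled between DMSO wells and medium-only wells, then curve-fitted and categorized by curve class.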
IL-1B inflam inh – qHTS for Inhibitors of Inflammasome Signaling: IL-1-beta AlphaLISA Primary Screen. THP-1 LPS/ATP IL-1B secretion, AlphaLISA, 16 h; hits give low values. activity change, % at 57.5 µM. actives 4.7% (n = 360,000); in the data active = activity change below about -50%; inconclusive = mostly about -30% to -49%
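Secreted IL-1B measured by AlphaLISA bead assay after 16 h compound exposure of THP-1 cells; compounds (final up to 57.5 uM) added 1 h before LPS (250 ng/mL) and ATP (1.25 mM) stimulation; lower signal means less secretion.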
TDP1 cell CPT – qHTS for Inhibitors of human tyrosyl-DNA phosphodiesterase 1 (TDP1): qHTS in cells in presence of CPT; chicken DT40 Tdp1-/-;hTDP1 cells + 20 nM CPT, ATP luminescence, 48 h; Potency, µM (titrated, usually from 46.2 µM), for the others: at the highest dose activity change, negative = growth inhibition, actives largely listed as inhibitors; actives 12% (n = 420,000); also: potency is read from the fitted curve at half-maximal effect; nearly all actives have a fitted effect of over 55% in size
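Chicken DT40 Tdp1-/- cells complemented with human TDP1, 400 cells/well, exposed to compounds plus 20 nM camptothecin for at least 48 h at 37 C; viability read as ATP content by CellTiter-Glo luminescence.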
TDP1 cell noCPT – qHTS for Inhibitors of human tyrosyl-DNA phosphodiesterase 1 (TDP1): qHTS in cells in absence of CPT | DT40 Tdp1-/- hTDP1 cells, no CPT, ATP luminescence, 48 h | AID 686978, 2013 | actives 15% (n = 420,000) | Potency, µM (top dose mostly 46.2 µM), for the others: top-dose activity change, negative = growth inhibition, hits mostly inhibitors; also: potency is read from the fitted curve at half-maximal effect; nearly all actives have a fitted effect of over 55% in size
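Stably hTDP1-transfected Tdp1-null chicken DT40 cells were treated with library compounds minus camptothecin and grown for at least 48 hr at 37 °C, after which cellular ATP was quantified by luminescence.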
HT1080 IDH1KD tx – qHTS for induction of synthetic lethality in tumor cells producing 2HG: qHTS for the HT-1080-IDH1KD cell line; AID 686971, 2013; Potency, µM (series often up to 46.1 µM), for inactives: at the top dose activity, negative = toxicity, usual class: cytotoxic; actives 2% (n = 360,000); HT-1080 IDH1 knockdown viability, ATP luminescence, 48 h;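 also: potency is read from the fitted curve at half-maximal effect; 0% = DMSO wells and -100% = cell-free medium wells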
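After a 2 h attachment period, IDH1KD HT-1080 cells took pin-transferred compound for 48 h at 37 °C; ATP-based luminescence after 10 min room-temperature reagent incubation reported viability.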
Numbers without * were called inactive; ! = not confirmed by another sample. The list is not random: actives were taken first. Their share in the collection is about 19%. Unless noted, calls follow the shape of the dose curve; as a rule, active = well fitted curve in the direction sought with a large enough effect; inconclusive = small, poorly fitted or top-dose-only effect, or another doubt; inactive = no such curve, though single readings can be large; an effect the other way counts as inactive or inconclusive. Unless noted, % is scaled to controls: 0 for no effect and ±100 for the full control effect.

How did Cn1nc(C(=O)Nc2nc3ccccc3[nH]2)ccc1=O do in these assays?
HT1080NT lethal: -2.4%; IL-1B inflam inh: -21.2; TDP1 cell CPT: -10.6%; TDP1 cell noCPT: -14.2%; HT1080 IDH1KD tx: 9.0%

What do the screens show for `Cc1cccc(N2CCN(S(=O)(=O)c3ccc4c(c3)CCCN4C(=O)C3CCC3)CC2)c1C`?
HT1080NT lethal: -8.1%; IL-1B inflam inh: 14.9; TDP1 cell CPT: inconclusive; TDP1 cell noCPT: 16.4µM*; HT1080 IDH1KD tx: -7.8%

How did COc1ccc(CCNC(=O)NC23CC4CC(CC(C4)C2)C3)cc1 do in these assays?
HT1080NT lethal: -17.2%; IL-1B inflam inh: -16.2; TDP1 cell CPT: inconclusive; TDP1 cell noCPT: inconclusive; HT1080 IDH1KD tx: -8.0%

How did O=C(O)C[C@H]1c2cc(F)ccc2S(=O)(=O)N1C1CCCCC1 do in these assays?
HT1080NT lethal: 15.5%; IL-1B inflam inh: -12.3; TDP1 cell CPT: -21.7%; TDP1 cell noCPT: -10.4%; HT1080 IDH1KD tx: 6.4%

How did O=C(Cn1c(C(=O)N2CCN(C3CCCC3)CC2)cc2sccc21)c1ccccc1 do in these assays?
HT1080NT lethal: -19.5%; IL-1B inflam inh: -14.2; TDP1 cell CPT: 18.4µM*; TDP1 cell noCPT: inconclusive; HT1080 IDH1KD tx: -25.1%

What do the screens show for `Cc1ccn2c(NC3CCCCC3)c(-c3cccc(SC4CCCCC4)c3)nc2c1`?
HT1080NT lethal: inconclusive; IL-1B inflam inh: -75.0*!; TDP1 cell CPT: 16.4µM*; TDP1 cell noCPT: 8.2µM*; HT1080 IDH1KD tx: inconclusive

Results for NNC(=O)c1sc(-c2ccc(Cl)cc2)cc1N ?
HT1080NT lethal: -8.0%; IL-1B inflam inh: -77.6*; TDP1 cell CPT: -11.3%; TDP1 cell noCPT: -7.2%; HT1080 IDH1KD tx: inconclusive

Results for CC1(OC(=O)CCc2ccccc2)C(=O)C=C2C=C(c3ccc(C#N)cc3)N(c3ccccc3)C=C2C1=O (centres undefined) ?
HT1080NT lethal: -4.3%; IL-1B inflam inh: 9.2; TDP1 cell CPT: inconclusive; TDP1 cell noCPT: 13µM*; HT1080 IDH1KD tx: -3.2%

Results for CCOc1ccccc1C(=O)N(CN1CCCC1=O)c1cccc(Cl)c1 ?
HT1080NT lethal: -1.0%; IL-1B inflam inh: 21.6; TDP1 cell CPT: 14.6µM*; TDP1 cell noCPT: 9.2µM*; HT1080 IDH1KD tx: -0.5%

Results for N#CC(Cc1cccc(CC(C#N)(c2ccccc2)c2ccccc2)c1)(c1ccccc1)c1ccccc1 ?
HT1080NT lethal: 20.0%; IL-1B inflam inh: 5.4; TDP1 cell CPT: 3.26µM*; TDP1 cell noCPT: 4.11µM*; HT1080 IDH1KD tx: 0.0%

What do the screens show for `COCCNC(=O)c1cc(-c2ccccc2OC)on1`?
HT1080NT lethal: inconclusive; IL-1B inflam inh: 34.0; TDP1 cell CPT: 10.3µM*; TDP1 cell noCPT: 11.6µM*; HT1080 IDH1KD tx: -24.2%

Results for COc1cc(Nc2ccc(C)cc2)c([N+](=O)[O-])nc1[N+](=O)[O-] ?
HT1080NT lethal: 3.16µM*; IL-1B inflam inh: 73.5; TDP1 cell CPT: 2.06µM*; TDP1 cell noCPT: 2.59µM*; HT1080 IDH1KD tx: 3.16µM*

What do the screens show for `COc1cc(Cl)c(C)cc1NC(=S)NN`?
HT1080NT lethal: 12.4%; IL-1B inflam inh: 32.4; TDP1 cell CPT: inconclusive; TDP1 cell noCPT: 18.4µM*; HT1080 IDH1KD tx: 17.6%

Results for Cc1cccc(N2CCN(S(=O)(=O)c3c(C(=O)N4CCCCC4)c(C)n(C)c3C)CC2)c1C ?
HT1080NT lethal: -8.3%; IL-1B inflam inh: 0.0; TDP1 cell CPT: inconclusive; TDP1 cell noCPT: inconclusive; HT1080 IDH1KD tx: -6.5%

What do the screens show for `CCOc1ccc2c(c1)NC(c1cccs1)=NC(c1ccc(F)cc1)=N2`?
TDP1 cell CPT: 23.1µM*; TDP1 cell noCPT: inconclusive

What do the screens show for `CCCCCCC(C)OC(=O)Nc1cccc2ccccc12` (centres undefined)?
HT1080NT lethal: -7.7%; IL-1B inflam inh: 4.5; TDP1 cell CPT: -2.1%; TDP1 cell noCPT: inconclusive; HT1080 IDH1KD tx: 8.1%

Results for COc1ccccc1N1CCN(c2nc3ccc(C(=O)c4ccccc4)cc3n3c(C)nnc23)CC1 ?
TDP1 cell CPT: -3.4%; TDP1 cell noCPT: -0.5%

What do the screens show for `CCc1cc2ccccc2nc1Cl`?
HT1080NT lethal: inconclusive; IL-1B inflam inh: -7.0; TDP1 cell CPT: 0.1%; TDP1 cell noCPT: 15.4%; HT1080 IDH1KD tx: 6.7%

How did Cc1csc(NC(=O)C2COc3ccccc3O2)n1 (centres undefined) do in these assays?
HT1080NT lethal: 9.3%; IL-1B inflam inh: 16.4; TDP1 cell CPT: inconclusive; TDP1 cell noCPT: -20.1%; HT1080 IDH1KD tx: 4.1%

What do the screens show for `O=S(=O)(NCCc1ccccc1)c1cnc(Cl)c(Br)c1`?
HT1080NT lethal: 10.4%; IL-1B inflam inh: -89.6*; TDP1 cell CPT: -11.5%; TDP1 cell noCPT: -12.5%; HT1080 IDH1KD tx: 3.8%

Results for Cc1nc2c3ccccc3nc(NNC(=O)CCC(=O)N3CCN(c4cccc(C(F)(F)F)c4)CC3)n2n1 ?
TDP1 cell CPT: 20.6µM*; TDP1 cell noCPT: 23.1µM*

How did CN(Cc1ccccc1)C(=O)c1[nH]c(C(F)(F)F)nc1-c1ccccc1 do in these assays?
HT1080NT lethal: 12.0%; IL-1B inflam inh: 11.9; TDP1 cell CPT: 1.6%; TDP1 cell noCPT: -20.0%; HT1080 IDH1KD tx: 7.5%

How did CC(C(=O)NCCS(=O)(=O)c1ccc(Br)cc1)S(=O)(=O)c1ccc(Cl)cc1 (centres undefined) do in these assays?
HT1080NT lethal: -3.3%; IL-1B inflam inh: -50.5*; TDP1 cell CPT: -1.8%; TDP1 cell noCPT: inconclusive; HT1080 IDH1KD tx: -5.5%

Results for O=C1/C(=C\c2ccc3c(c2)OCO3)CCC/C1=C/c1ccc2c(c1)OCO2 ?
HT1080NT lethal: -15.4%; IL-1B inflam inh: -16.4; TDP1 cell CPT: inconclusive; TDP1 cell noCPT: inconclusive; HT1080 IDH1KD tx: -0.6%

How did O=C(Nc1nnc(-c2cccs2)o1)C1CC1 do in these assays?
HT1080NT lethal: 0.0%; IL-1B inflam inh: 3.6; TDP1 cell CPT: -0.4%; TDP1 cell noCPT: 2.7%; HT1080 IDH1KD tx: 9.1%

Results for CC(O)(c1ccc(F)c(F)c1)c1nc(-c2cc3ccccc3o2)cs1 (centres undefined) ?
HT1080NT lethal: inconclusive; IL-1B inflam inh: 5.8; TDP1 cell CPT: inconclusive; TDP1 cell noCPT: 14.6µM*; HT1080 IDH1KD tx: inconclusive

Results for CC(C)(C)c1nnc(NS(=O)(=O)c2ccc([N+](=O)[O-])cc2)s1 ?
HT1080NT lethal: -8.7%; IL-1B inflam inh: 10.9; TDP1 cell CPT: -5.8%; TDP1 cell noCPT: -19.7%; HT1080 IDH1KD tx: -8.2%

What do the screens show for `CC(=O)Oc1ccc2c(=O)c(-c3nc4ccccc4s3)coc2c1`?
HT1080NT lethal: -0.3%; IL-1B inflam inh: 66.6; TDP1 cell CPT: 0.3%; TDP1 cell noCPT: -16.5%; HT1080 IDH1KD tx: -17.3%
